The source of these data is PubChem BioAssay (Tox21).

Experiment [1] deals with Thyrotropin-releasing hormone receptor (Homo sapiens) (UniProt P34981). Description: qHTS assay to identify small molecule agonists of the thyrotropin-releasing hormone receptor (TRHR) signaling pathway (AID 1346891; calls by dose curve). The following applies: TRHR-HEK293 calcium fluorescence, agonist mode; series mostly up to 57.6 µM. Summed up: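 HEK293 cells expressing TRHR plated 18 h at 37 C/5% CO2, calcium dye-loaded 2 h at 37 C, then compound added (agonist mode); kinetic calcium fluorescence read 3 min at 1 s intervals; 15 concentrations in triplicate.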
Chain of Thyrotropin-releasing hormone receptor (Homo sapiens) (P34981 whole entry, looked up): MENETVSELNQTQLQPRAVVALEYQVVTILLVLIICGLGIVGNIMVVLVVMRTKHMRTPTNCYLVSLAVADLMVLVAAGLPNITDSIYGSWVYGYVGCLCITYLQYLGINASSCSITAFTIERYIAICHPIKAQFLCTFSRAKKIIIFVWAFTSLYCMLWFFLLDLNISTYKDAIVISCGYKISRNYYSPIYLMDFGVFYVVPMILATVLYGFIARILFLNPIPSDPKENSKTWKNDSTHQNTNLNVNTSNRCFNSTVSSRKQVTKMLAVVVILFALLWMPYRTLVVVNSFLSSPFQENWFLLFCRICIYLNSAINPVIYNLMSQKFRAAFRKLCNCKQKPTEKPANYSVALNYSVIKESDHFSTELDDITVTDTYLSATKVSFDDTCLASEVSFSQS
In general terms: Quantitative high-throughput screening tests each substance at several concentrations.

Experiment [2] in a line: Human pregnane X receptor (PXR) small molecule agonists, qHTS cell viability counter screen (AID 1346977). Also: nearly all actives have a fitted effect of over 50% in size. The following applies: PXR-Luc HepG2 viability, CellTiter-Fluor, 24 h; series mostly up to 92.4 µM. In a few lines:
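PXR-Luc HepG2 cells (2,000/well, 5% charcoal-stripped FBS) preincubated 5 hr, then exposed to compounds 24 hr at 37 C. Viability read in the same wells by CellTiter-Fluor fluorescence, reagent added at 23 hr, 1 hr incubation.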

Experiment [3] is described as follows: Caspase-3/7 induction in HepG2 cells by small molecules, qHTS assay (AID 1346978). Also: nearly all actives have a fitted effect of over 15% in size. The following applies: HepG2 caspase-3/7 activation, Caspase-Glo luminescence, 17 h; series mostly up to 92.4 µM. In a few lines: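 Wild-type HepG2 cells, 2,000/well, settled 5 hr at 37 C and 5% CO2, then compound-treated for 17 hr; caspase-3/7 activity read by luminescent Caspase-Glo 3/7 after 30 min at room temperature.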

Experiment [4] is described as follows: Caspase-3/7 induction in CHO-K1 cells by small molecules, qHTS cell viability counter screen (AID 1346979). Also: nearly all actives have a fitted effect of over 35% in size. The following applies: CellTiter-Fluor fluorescence, 17 h; series mostly up to 92.4 µM. In a few lines:
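Wild-type CHO-K1 cells (1,500/well) treated with compound after 5 h plating; after 16 h at 37C, viability read as CellTiter-Fluor fluorescence following 1 h reagent incubation, in the same wells as the caspase read.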

Experiment [5] can be described thus: Caspase-3/7 induction in CHO-K1 cells by small molecules, qHTS assay (AID 1346980). Also: nearly all actives have a fitted effect of over 15% in size. The note with it: CHO-K1 caspase-3/7 induction, Caspase-Glo luminescence, 17 h; series mostly up to 92.4 µM. Summed up: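 Wild-type CHO-K1 cells exposed to compounds for 17hr at 37 C, 5% CO2. Caspase-3/7 activity then measured by Caspase-Glo 3/7 luminescence after 30min at room temperature.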

Experiment [6] is described as follows: Caspase-3/7 induction in HepG2 cells by small molecules, qHTS cell viability counter screen (AID 1346981). Also: nearly all actives have a fitted effect of over 30% in size. The note with it: CellTiter-Fluor fluorescence, 17 h; series mostly up to 92.4 µM. Summed up:
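After a 5-hr attachment period at 37 C and 5% CO2, wild-type HepG2 cells received compounds in DMSO. Sixteen hours later CellTiter-Fluor was dispensed and the fluorescent signal quantified after a further hour.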

Experiment [7] has as its target Nuclear receptor subfamily 1 group I member 2 (Homo sapiens) (UniProt O75469). Description: Human pregnane X receptor (PXR) small molecule agonists, qHTS assay (AID 1346982). Also: nearly all actives have a fitted effect of over 35% in size. The following applies: PXR-Luc HepG2, CYP3A4 luciferase reporter, 24 h; series mostly up to 92.4 µM. In a few lines:
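Tox21 qHTS; PXR-Luc HepG2; compounds pinned from DMSO; 24 hr, 37 C; ONE-Glo luciferase detection, 30 min room temperature.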

Experiment [8] deals with Acetylcholinesterase (Homo sapiens) (UniProt P22303). Description: Acetylcholinesterase (AChE) small molecule antagonists: enzyme-based qHTS assay (AID 1347397; calls by dose curve; also: nearly all actives have a fitted effect of over 55% in size). The following applies: Potency: AChE enzyme activity inhibition; series mostly up to 115 µM. Summed up:
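In this quantitative HTS, compounds from the Tox21 10K collection were preincubated 30 min at ambient temperature with recombinant human AChE dispensed at 50 mU/mL. Hydrolysis of acetylthiocholine was then followed for 10 min by DTNB colour development.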

Experiment [9] shares this target. Kind of experiment: Acetylcholinesterase (AChE) small molecule antagonists: fluorescence cell-based qHTS assay (AID 1347398; calls by dose curve; also: nearly all actives have a fitted effect of over 50% in size). The following applies: SH-SY5Y cells; Potency: AChE activity; series mostly up to 115 µM. Summed up:
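Cells (SH-SY5Y) attached overnight, were dosed with compound or DMSO vehicle for 30 min at 37 C, and then incubated 40 min at room temperature with acetylthiocholine and Thiolite Green; green fluorescence indexed AChE activity.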

Experiment [10] has the same target. Description: Acetylcholinesterase (AChE) small molecule antagonists: enzyme-based qHTS assay with human liver microsomes (AID 1347399; calls by dose curve; also: nearly all actives have a fitted effect of over 60% in size). The following applies: Potency: qHTS inhibition; series mostly up to 115 µM. Summed up:
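Recombinant human AChE (50 mU/mL in the enzyme mix) and human liver microsomes (0.25 mg/mL final) were preincubated with compound and NADPH (0.25 mg/mL final) for 30 min at 37 C. Acetylthiocholine/DTNB was then added; thiocholine was read colorimetrically after 10 min at room temperature.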

The target in experiment [11] is Cytochrome P450 2D6 (Homo sapiens) (UniProt P10635). Kind of experiment: Cytochrome P450 Family 2 Subfamily D Member 6 (CYP2D6) small molecule antagonists: luciferase reporter qHTS assay (AID 1671196). Also: nearly all actives have a fitted effect of over 50% in size. Also: potency is read from the fitted curve at half-maximal effect. The following applies: P450-Glo CYP2D6 enzyme assay, luciferin luminescence, 1 h; series mostly up to 115 µM. Summed up: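 Room-temperature luminescent CYP2D6 activity assay: compound preincubated 10 min with enzyme–substrate mix, NADPH-initiated reaction 1 h, detection reagent 20 min before reading.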
Chain of Cytochrome P450 2D6 (Homo sapiens) (P10635 whole entry, looked up): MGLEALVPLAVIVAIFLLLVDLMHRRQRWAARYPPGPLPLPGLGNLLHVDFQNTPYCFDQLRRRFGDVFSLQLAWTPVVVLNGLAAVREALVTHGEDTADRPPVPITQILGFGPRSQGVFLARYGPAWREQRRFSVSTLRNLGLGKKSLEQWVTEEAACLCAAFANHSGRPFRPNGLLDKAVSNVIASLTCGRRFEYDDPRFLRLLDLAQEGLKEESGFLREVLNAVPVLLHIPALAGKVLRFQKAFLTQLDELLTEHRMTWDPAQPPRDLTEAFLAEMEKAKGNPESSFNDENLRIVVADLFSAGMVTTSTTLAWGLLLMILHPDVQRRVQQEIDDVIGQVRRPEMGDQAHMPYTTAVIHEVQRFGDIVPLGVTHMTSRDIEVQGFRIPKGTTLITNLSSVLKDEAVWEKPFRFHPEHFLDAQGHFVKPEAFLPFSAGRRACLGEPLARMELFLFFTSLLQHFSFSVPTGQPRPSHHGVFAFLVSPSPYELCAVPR
In general terms: Reporter assays use an easily measured gene product as a stand-in for the process of interest.

Experiment [12] addresses Cytochrome P450 2C19 (Homo sapiens) (UniProt P33261). Description: Cytochrome P450 Family 2 Subfamily C Member 19 (CYP2C19) small molecule antagonists: luciferase reporter qHTS assay (AID 1671197). Also: nearly all actives have a fitted effect of over 65% in size. The following applies: P450-Glo CYP2C19 enzyme, luciferin luminescence, 1 h; series mostly up to 115 µM. Summed up:
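Inhibition of CYP2C19 was scored from loss of luminescence in a P450-Glo proluciferin substrate assay, NADPH-started and run 1 h at 37C, with ketoconazole as positive control.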

For experiment [13], the target named is Cytochrome P450 2C9 (Homo sapiens) (UniProt P11712). Description: Cytochrome P450 Family 2 Subfamily C Member 9 (CYP2C9) small molecule antagonists: luciferase reporter qHTS assay (AID 1671198). Also: nearly all actives have a fitted effect of over 50% in size. The following applies: P450-Glo CYP2C9 enzyme assay, luciferin luminescence; series mostly up to 115 µM. Summed up:
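P450-Glo proluciferin substrate with CYP2C9 enzyme; 10 min RT preincubation, then NADPH regeneration 1 h at 37C; luciferin detection reagent 20 min RT, luminescence in relative luminescence units.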

Experiment [14] concerns the target Cytochrome P450 1A2 (Homo sapiens) (UniProt P05177). Kind of experiment: Cytochrome P450 Family 1 Subfamily A Member 2 (CYP1A2) small molecule antagonists: luciferase reporter qHTS assay (AID 1671199). Also: nearly all actives have a fitted effect of over 50% in size. Also: potency is read from the fitted curve at half-maximal effect. The note with it: P450-Glo CYP1A2 enzyme, luciferin luminescence, 1 h; series mostly up to 115 µM. In a few lines: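 Room-temperature CYP1A2 reaction with proluciferin substrate: compounds added from DMSO, 10 min preincubation, NADPH regeneration for 1 h. Luciferin detection reagent then added; luminescence recorded as RLU.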

For experiment [15], the target named is Voltage-gated inwardly rectifying potassium channel KCNH2 (Homo sapiens) (UniProt Q12809). Description: Human Ether-a-go-go-Related Gene (hERG) channel small molecule antagonists: fluorescence cell-based qHTS assay (AID 1671200). The note with it: hERG-U2OS cells, FluxOR thallium flux fluorescence; series mostly up to 76.8 µM. Summed up: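 hERG-U2OS cells plated overnight at 37 C, loaded with FluxOR II dye 1 h at RT in dark; after 10 min, thallium stimulus added. Fluorescence (480/540 nm) read kinetically for 2 min at 1 s intervals.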
Chain of Voltage-gated inwardly rectifying potassium channel KCNH2 (Homo sapiens) (Q12809 whole entry, looked up): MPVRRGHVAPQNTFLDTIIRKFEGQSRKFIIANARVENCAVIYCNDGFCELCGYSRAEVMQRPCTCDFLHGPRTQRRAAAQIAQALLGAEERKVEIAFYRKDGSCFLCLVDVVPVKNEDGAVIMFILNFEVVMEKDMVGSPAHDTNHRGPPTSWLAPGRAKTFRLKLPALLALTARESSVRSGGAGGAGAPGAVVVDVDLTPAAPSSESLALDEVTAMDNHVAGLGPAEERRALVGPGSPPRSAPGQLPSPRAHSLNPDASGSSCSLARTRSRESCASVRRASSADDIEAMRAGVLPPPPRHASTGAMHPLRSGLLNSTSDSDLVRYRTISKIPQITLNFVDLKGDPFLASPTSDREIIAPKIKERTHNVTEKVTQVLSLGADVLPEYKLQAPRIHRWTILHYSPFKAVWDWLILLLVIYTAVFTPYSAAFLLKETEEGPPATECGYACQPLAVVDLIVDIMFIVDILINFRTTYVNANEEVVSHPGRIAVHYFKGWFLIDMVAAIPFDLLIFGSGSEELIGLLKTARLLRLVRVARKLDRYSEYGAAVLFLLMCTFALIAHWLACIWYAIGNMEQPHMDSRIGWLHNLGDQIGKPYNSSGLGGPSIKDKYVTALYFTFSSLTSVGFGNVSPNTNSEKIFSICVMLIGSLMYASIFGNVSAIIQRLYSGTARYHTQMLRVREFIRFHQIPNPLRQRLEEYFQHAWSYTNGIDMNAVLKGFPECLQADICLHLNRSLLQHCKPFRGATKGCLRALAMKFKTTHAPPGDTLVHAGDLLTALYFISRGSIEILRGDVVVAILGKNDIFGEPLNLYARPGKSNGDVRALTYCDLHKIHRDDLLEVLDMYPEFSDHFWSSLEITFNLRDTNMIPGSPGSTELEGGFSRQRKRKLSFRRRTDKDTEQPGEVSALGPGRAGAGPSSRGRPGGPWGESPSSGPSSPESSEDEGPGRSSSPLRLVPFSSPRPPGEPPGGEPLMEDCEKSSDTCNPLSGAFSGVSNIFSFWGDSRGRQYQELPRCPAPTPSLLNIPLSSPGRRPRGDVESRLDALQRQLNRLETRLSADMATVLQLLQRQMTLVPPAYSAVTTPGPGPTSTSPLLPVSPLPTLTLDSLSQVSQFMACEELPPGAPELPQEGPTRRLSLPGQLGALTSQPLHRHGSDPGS
For orientation: hERG is a cardiac potassium channel; its block is linked to QT prolongation.

Experiment [16] concerns the target Cytochrome P450 3A4 (Homo sapiens) (UniProt P08684). Description: Cytochrome P450 Family 3 Subfamily A Member 4 (CYP3A4) small molecule antagonists: luciferase reporter qHTS assay (AID 1671201). Also: nearly all actives have a fitted effect of over 50% in size. The following applies: P450-Glo CYP3A4 enzyme, luciferin luminescence, 1 h; series mostly up to 115 µM. In a few lines:
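P450-Glo CYP3A4 luminescent assay: compounds preincubated 10 min at room temperature with enzyme and proluciferin substrate, NADPH regeneration added, 1 h room-temperature reaction, stopped with luciferin detection reagent; luminescence read after 20 min. Ketoconazole positive control.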

Experiment [17] concerns the target Acetylcholinesterase (Homo sapiens) (UniProt P22303). Description: Acetylcholinesterase (AChE) small molecule antagonists: colormetric cell-based qHTS assay (AID 1347395; calls by dose curve; also: nearly all actives have a fitted effect of over 30% in size). The following applies: SH-SY5Y cells AChE activity, colorimetric (Ellman); series mostly up to 115 µM. In a few lines:
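SH-SY5Y cells attached overnight, exposed to compound 30 min at 37 C, then given DTNB/acetylthiocholine; after 90 min at 37 C, colorimetric thiocholine read gives cellular AChE activity.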

“And” between values parts separate entries of the source, which are not always exact repeats. Equal values may be shown once. Results filed as inconclusive are left out. More than one record can exist for a structure, and the calls need not agree. The source made the active and inactive calls. Unless noted, calls follow the shape of the dose curve; as a rule, active = well fitted curve in the direction sought with a large enough effect in the repeat runs; inconclusive = weak or mixed curves; inactive = no such curve, though single readings can be large; an effect the other way counts as inactive or inconclusive.

Chain of Cytochrome P450 1A2 (Homo sapiens) (P05177 whole entry, looked up): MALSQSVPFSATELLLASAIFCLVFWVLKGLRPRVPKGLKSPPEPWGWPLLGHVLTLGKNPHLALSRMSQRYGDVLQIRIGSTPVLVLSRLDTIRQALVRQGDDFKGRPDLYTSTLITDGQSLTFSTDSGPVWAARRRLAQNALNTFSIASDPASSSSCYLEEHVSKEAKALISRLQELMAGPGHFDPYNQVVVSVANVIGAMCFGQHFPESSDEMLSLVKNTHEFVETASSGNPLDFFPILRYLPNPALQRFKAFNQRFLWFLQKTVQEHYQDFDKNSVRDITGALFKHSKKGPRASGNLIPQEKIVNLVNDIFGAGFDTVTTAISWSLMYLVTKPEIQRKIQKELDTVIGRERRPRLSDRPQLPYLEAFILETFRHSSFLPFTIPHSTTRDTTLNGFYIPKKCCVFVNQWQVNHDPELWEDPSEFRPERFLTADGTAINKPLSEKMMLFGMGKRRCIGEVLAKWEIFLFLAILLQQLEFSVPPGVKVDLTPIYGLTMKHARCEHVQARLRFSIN
Chain of Cytochrome P450 2C19 (Homo sapiens) (P33261 whole entry, looked up): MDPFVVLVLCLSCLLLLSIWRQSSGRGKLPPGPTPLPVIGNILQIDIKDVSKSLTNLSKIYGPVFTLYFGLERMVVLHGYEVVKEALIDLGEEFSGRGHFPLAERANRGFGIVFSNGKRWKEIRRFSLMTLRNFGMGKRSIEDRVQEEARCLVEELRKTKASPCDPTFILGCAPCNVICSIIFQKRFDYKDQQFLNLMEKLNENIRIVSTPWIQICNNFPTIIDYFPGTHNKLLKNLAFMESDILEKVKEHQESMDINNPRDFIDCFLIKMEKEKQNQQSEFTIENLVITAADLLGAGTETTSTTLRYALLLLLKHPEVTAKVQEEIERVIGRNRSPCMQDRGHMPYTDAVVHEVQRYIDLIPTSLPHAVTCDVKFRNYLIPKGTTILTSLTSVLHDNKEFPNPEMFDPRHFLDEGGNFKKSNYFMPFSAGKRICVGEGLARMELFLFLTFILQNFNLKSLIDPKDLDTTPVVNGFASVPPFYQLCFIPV
Chain of Cytochrome P450 2C9 (Homo sapiens) (P11712 whole entry, looked up): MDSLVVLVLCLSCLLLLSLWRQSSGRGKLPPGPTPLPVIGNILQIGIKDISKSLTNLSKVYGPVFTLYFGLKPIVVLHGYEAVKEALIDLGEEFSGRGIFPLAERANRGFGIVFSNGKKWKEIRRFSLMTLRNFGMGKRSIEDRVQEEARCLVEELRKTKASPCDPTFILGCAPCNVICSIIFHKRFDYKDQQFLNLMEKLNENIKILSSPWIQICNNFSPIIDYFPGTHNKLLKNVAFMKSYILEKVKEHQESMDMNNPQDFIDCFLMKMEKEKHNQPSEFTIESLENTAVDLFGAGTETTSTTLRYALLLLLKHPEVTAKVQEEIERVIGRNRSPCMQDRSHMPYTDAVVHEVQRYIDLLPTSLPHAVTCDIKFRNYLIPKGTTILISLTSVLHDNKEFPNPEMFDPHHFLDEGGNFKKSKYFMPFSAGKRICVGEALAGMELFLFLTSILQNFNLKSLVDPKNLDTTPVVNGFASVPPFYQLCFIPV
Chain of Nuclear receptor subfamily 1 group I member 2 (Homo sapiens) (O75469 whole entry, looked up): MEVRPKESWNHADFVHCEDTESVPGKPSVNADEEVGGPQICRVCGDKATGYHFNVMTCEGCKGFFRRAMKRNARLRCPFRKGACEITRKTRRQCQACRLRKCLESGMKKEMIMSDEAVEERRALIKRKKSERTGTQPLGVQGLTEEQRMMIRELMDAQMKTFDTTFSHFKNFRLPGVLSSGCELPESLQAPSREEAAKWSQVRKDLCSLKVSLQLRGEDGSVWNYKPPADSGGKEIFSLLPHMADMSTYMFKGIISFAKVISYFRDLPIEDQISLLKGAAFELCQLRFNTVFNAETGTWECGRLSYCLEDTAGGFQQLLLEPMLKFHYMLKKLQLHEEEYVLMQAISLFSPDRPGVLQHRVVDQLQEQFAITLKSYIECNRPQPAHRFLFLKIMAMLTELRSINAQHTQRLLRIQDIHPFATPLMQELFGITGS
Chain of Acetylcholinesterase (Homo sapiens) (P22303 whole entry, looked up): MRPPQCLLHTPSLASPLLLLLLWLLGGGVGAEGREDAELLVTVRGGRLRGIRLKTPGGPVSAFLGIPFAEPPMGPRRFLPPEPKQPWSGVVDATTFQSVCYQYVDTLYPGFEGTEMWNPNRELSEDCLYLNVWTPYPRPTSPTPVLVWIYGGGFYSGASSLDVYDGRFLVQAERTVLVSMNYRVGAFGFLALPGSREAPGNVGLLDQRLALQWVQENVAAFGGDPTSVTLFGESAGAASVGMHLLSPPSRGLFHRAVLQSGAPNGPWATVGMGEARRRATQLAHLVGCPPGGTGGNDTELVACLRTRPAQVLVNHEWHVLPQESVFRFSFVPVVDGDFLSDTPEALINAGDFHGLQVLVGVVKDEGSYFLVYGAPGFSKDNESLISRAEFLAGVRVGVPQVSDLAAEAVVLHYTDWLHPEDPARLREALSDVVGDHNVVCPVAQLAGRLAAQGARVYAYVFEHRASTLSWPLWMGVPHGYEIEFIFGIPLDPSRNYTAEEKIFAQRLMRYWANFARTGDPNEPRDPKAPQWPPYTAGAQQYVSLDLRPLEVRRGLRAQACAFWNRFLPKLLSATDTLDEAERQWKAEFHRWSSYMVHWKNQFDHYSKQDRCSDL

Take `CCCCC(CC)C(=O)Cl` (centres undefined): the result in [1], in [3] and in experiment [5] was inactive. For the same compound, the Potency entry in experiment [2], in experiment [4], in [6], in experiment [7], in experiment [8] and in experiment [9] was “inactive” throughout. The Potency result in experiment [10], in experiment [11], in experiment [12], in experiment [13], in experiment [15] and in experiment [16] was “inactive” in each case. Further, in experiment [14], the Potency entry is “inactive and 63.3 µM (active)”.

As for `C=CC(=O)OCCCCCC(C)C`, the result in experiment [1], in experiment [3] and in experiment [5] was inactive. The Potency result in experiment [2], in experiment [4], in [6], in experiment [7], in [8] and in experiment [9] was “inactive” throughout. The Potency entry in experiment [10], in experiment [11], in experiment [12], in [13], in experiment [14] and in experiment [15] was “inactive” each time. Besides, in experiment [16], the Potency entry was “inactive”.

For the compound `O=C(O)Cc1ccccc1`, the outcome in experiment [1], in [3] and in experiment [5] was inactive. In addition, the Potency result in [2], in [4], in [6], in experiment [7], in experiment [17] and in experiment [8] was “inactive” in each case. The Potency result in experiment [9], in experiment [10], in [12], in experiment [13], in experiment [15] and in experiment [16] was “inactive” in each case. For the same compound, the Potency in experiment [11] is 40 µM (active) and 12.3 µM (active); in experiment [14], 63.4 µM (active) and inactive.
